Of roughly 7,900 targets only a part is listed; those with a hit were picked by preference. About 0.6% of all pairs of compound and target were hits.
Legend:
Experiment in all cases: log2 fold change, soluble protein after heating vs DMSO (PISA); higher = thermal stabilisation; K562 cells, 10 uM, 30 min; active = over 0.2 and 3.5 SD of the protein, either way, in both replicates (recomputed)
[1] = compound: NC(=O)Nc1cc(-c2cccc(F)c2)sc1C(=O)N[C@H]1CCCNC1
Outline: (§1)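 K562 cells (2×10^6 cells/mL) were treated with 10 μM compound for 30 min, and aliquots were heated for 3 min over 48°C-58°C. Pooled aliquots were extracted in PBS with 0.5% NP-40 at 4°C, and the supernatant after 21,000xg for 90 min was measured by TMTpro 16plex LC-MS/MS with channel sums equalised. Reported thermal stability, relative to control samples and from duplicates, is a log2 fold change.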

[2] = compound: NC(=O)c1cnc(N[C@@H]2CCCC[C@@H]2N)nc1Nc1cccc(-n2nccn2)c1
Outline: as §1

[3] = compound: NC1(c2ccc(-c3nc4ccn5c(=O)[nH]nc5c4cc3-c3ccccc3)cc2)CCC1
Outline: as §1

[4] = compound: NCC(=O)Nc1ccc(-n2nc(C(F)(F)F)cc2-c2ccc3c(ccc4ccccc43)c2)cc1
Outline: as §1

[5] = compound: Nc1ccccc1NC(=O)c1ccc(CNC(=O)OCc2cccnc2)cc1 [entinostat]
Outline: as §1

[6] = compound: O=C(CCCCCCC(=O)Nc1ccccc1)NO [vorinostat]
Outline: as §1

[7] = compound: O=C(CCCCCCNC(=O)c1cnc(N(c2ccccc2)c2ccccc2Cl)nc1)NO [citarinostat]
Outline: as §1

[8] = compound: O=C(O)c1ccc2c(c1)nc(Nc1cccc(Cl)c1)c1ccncc12 [silmitasertib]
Outline: as §1

[9] = compound: O=C1NC(=O)C(c2cnc3ccccn23)=C1c1cn2c3c(cc(F)cc13)CN(C(=O)N1CCCCC1)CC2
Outline: as §1

[10] = compound: c1cc(OCCN2CCCCC2)cc(-c2n[nH]c3ccc(-c4nnc[nH]4)cc23)c1
Outline: as §1

[11] = compound: c1cn2cc(-c3ccc4cn[nH]c4c3)nc(Nc3ccc(N4CCOCC4)cc3)c2n1 [entospletinib]
Outline: as §1

Measured: log2 fold change

MON1B (UniProt Q7L1V2)
UniProt Q7L1V2, sequence (Q7L1V2 whole entry, looked up): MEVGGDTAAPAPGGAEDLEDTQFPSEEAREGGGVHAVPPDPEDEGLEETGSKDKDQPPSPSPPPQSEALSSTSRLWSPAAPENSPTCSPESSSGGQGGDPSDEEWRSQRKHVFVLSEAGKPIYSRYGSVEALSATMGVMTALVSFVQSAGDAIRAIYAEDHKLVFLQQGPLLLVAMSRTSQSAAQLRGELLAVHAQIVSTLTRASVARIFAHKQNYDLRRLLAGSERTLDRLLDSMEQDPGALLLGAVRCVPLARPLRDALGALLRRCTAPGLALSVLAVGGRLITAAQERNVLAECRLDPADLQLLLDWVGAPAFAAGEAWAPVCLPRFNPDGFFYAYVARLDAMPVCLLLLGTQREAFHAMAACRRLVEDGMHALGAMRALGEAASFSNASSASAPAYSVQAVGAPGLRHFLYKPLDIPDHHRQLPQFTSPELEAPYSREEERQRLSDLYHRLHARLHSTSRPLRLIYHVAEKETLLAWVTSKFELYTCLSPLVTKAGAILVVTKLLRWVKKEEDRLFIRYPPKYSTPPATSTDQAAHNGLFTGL
active: [3] -0.312
inactive: [1] 0.015 | [2] -0.045 | [4] -0.053 | [5] -0.018 | [6] -0.001 | [7] 0.056 | [8] 0.032 | [9] 0.052 | [10] -0.081 | [11] 0.017

MKNK1 (UniProt Q9BUB5)
UniProt Q9BUB5, sequence (Q9BUB5 whole entry, looked up): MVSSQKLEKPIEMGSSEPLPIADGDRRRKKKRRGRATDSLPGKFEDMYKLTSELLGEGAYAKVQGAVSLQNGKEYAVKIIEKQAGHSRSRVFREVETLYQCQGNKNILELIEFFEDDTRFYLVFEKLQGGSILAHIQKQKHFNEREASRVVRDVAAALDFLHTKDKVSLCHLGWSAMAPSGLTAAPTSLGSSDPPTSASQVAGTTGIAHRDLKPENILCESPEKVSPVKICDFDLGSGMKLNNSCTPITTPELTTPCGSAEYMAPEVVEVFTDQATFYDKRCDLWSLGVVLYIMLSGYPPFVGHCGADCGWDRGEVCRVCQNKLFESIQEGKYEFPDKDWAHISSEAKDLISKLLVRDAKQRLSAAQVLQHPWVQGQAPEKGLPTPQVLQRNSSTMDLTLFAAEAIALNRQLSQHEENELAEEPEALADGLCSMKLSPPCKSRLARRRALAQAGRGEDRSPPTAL
inactive: [1] 0.226 | [2] -0.157 | [3] -0.158 | [4] -0.059 | [5] -0.026 | [6] -0.025 | [7] 0.025 | [8] 0.012 | [9] 0.019 | [10] -0.042 | [11] 0.01

NOP58 (UniProt Q9Y2X3)
inactive: [1] -0.012 | [2] 0.052 | [3] 0.316 | [4] 0.043 | [5] -0.05 | [6] -0.087 | [7] -0.048 | [8] 0.108 | [9] 0.082 | [10] -0.119 | [11] 0.085

MXRA7 (UniProt P84157)
inactive: [1] -0.097 | [2] 0.037 | [3] 0.037 | [5] 0.008 | [6] 0.003 | [7] -0.006 | [8] 0.028 | [9] -0.013 | [10] 0.061 | [11] -0.008
active: [4] -0.302

NME7 (UniProt Q9Y5B8)
UniProt Q9Y5B8, sequence (Q9Y5B8 whole entry, looked up): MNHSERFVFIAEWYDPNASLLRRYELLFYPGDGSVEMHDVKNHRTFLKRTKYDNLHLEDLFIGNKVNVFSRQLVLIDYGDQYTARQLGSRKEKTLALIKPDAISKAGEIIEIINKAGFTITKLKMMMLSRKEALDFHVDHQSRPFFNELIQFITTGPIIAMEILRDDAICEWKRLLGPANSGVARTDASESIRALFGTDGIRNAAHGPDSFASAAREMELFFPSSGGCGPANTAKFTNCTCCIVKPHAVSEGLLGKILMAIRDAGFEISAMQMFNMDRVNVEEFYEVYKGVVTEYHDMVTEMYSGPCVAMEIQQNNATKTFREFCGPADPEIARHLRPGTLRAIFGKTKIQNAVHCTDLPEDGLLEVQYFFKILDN
inactive: [1] 0.159 | [2] -0.13 | [3] -0.184 | [4] 0.057 | [5] 0.159 | [6] 0.145 | [7] 0.03 | [8] 0.071 | [9] 0.05 | [10] 0.186 | [11] -0.022

NME1 isoform 2 (UniProt P15531)
inactive: [1] 0.012 | [2] -0.017 | [3] -0.003 | [4] -0.003 | [5] -0.064 | [6] 0.103 | [7] -0.089 | [8] -0.138 | [9] -0.089 | [10] -0.253 | [11] 0.031

NUMA1 (UniProt Q14980)
inactive: [1] -0.117 | [2] -0.091 | [3] -0.139 | [4] 0.101 | [5] 0.072 | [6] 0.002 | [7] 0.01 | [8] 0.005 | [9] 0.007 | [10] -0.12 | [11] 0.049

NDUFA9 (UniProt Q16795)
UniProt Q16795, sequence (Q16795 whole entry, looked up): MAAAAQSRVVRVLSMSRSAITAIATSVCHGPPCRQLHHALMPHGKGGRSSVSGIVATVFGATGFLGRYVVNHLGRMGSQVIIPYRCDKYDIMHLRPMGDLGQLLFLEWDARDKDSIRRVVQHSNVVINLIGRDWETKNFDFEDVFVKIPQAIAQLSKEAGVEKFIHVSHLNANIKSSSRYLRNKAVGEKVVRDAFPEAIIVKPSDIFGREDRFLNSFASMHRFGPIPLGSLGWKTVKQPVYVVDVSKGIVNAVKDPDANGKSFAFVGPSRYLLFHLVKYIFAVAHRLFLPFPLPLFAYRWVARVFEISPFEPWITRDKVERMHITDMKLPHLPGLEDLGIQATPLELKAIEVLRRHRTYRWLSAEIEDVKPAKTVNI
inactive: [1] -0.025 | [2] -0.089 | [3] -0.112 | [4] -0.091 | [5] 0.039 | [6] 0.065 | [7] 0.037 | [8] -0.016 | [9] -0.104 | [10] 0.017 | [11] -0.011

NOLC1 isoform 2 (UniProt Q14978)
UniProt Q14978, sequence (Q14978 whole entry, looked up): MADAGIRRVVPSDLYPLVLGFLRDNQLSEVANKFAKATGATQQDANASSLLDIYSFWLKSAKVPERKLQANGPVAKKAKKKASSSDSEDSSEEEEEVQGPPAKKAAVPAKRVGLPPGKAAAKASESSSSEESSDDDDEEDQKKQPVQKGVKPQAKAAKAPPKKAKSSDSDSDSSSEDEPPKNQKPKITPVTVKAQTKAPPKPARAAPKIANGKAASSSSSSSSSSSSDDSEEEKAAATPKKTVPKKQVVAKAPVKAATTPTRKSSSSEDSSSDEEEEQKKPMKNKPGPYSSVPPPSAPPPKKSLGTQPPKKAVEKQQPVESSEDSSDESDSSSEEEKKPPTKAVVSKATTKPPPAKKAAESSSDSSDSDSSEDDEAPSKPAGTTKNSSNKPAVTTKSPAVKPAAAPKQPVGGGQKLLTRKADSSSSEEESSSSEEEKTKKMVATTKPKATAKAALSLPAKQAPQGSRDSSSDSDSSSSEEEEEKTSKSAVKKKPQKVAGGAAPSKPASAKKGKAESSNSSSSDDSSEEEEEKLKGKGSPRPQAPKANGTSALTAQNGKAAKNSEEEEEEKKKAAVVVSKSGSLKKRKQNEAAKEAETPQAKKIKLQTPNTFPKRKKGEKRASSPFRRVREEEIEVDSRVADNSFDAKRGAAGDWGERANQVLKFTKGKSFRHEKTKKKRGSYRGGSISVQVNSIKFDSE
inactive: [1] 0.149 | [2] -0.031 | [3] -0.011 | [4] 0.014 | [5] -0.043 | [6] 0.009 | [7] 0.109 | [8] -0.037 | [9] -0.037 | [10] -0.183 | [11] 0.062

PAK1 isoform 2 (UniProt Q13153)
inactive: [1] -0.067 | [2] 0.051 | [3] 0.012 | [4] -0.083 | [5] 0.021 | [6] 0.096 | [7] -0.033 | [8] 0.043 | [9] -0.068 | [10] -0.032 | [11] -0.02

NDUFS7 (UniProt O75251)
inactive: [1] -0.025 | [2] -0.079 | [3] -0.113 | [4] -0.057 | [5] -0.011 | [6] 0.103 | [7] 0.013 | [8] -0.003 | [9] -0.066 | [10] -0.027 | [11] 0.006

NNMT (UniProt P40261)
inactive: [1] 0.013 | [2] -0.04 | [3] -0.179 | [4] -0.037 | [5] -0.056 | [6] 0.128 | [7] -0.023 | [8] 0.013 | [9] -0.042 | [10] 0.139 | [11] 0.042

NOP53 (UniProt Q9NZM5)
inactive: [1] 0.054 | [2] 0.201 | [3] 0.353 | [4] 0.258 | [5] -0.141 | [6] -0.051 | [7] -0.063 | [8] 0.256 | [9] 0.285 | [10] -0.152 | [11] -0.001

MYL12B (UniProt O14950)
UniProt O14950, sequence (O14950 whole entry, looked up): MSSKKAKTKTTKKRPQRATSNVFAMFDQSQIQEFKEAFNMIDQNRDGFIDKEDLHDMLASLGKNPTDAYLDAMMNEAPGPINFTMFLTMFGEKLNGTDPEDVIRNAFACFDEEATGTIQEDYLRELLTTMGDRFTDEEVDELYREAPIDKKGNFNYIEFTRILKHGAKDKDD
inactive: [1] 0.09 | [2] 0.084 | [3] -0.013 | [4] 0.055 | [5] 0.029 | [6] -0.004 | [7] 0.045 | [8] -0.037 | [9] -0.042 | [10] 0.026 | [11] -0.03

OXR1 (UniProt Q8N573)
UniProt Q8N573, sequence (Q8N573 whole entry, looked up): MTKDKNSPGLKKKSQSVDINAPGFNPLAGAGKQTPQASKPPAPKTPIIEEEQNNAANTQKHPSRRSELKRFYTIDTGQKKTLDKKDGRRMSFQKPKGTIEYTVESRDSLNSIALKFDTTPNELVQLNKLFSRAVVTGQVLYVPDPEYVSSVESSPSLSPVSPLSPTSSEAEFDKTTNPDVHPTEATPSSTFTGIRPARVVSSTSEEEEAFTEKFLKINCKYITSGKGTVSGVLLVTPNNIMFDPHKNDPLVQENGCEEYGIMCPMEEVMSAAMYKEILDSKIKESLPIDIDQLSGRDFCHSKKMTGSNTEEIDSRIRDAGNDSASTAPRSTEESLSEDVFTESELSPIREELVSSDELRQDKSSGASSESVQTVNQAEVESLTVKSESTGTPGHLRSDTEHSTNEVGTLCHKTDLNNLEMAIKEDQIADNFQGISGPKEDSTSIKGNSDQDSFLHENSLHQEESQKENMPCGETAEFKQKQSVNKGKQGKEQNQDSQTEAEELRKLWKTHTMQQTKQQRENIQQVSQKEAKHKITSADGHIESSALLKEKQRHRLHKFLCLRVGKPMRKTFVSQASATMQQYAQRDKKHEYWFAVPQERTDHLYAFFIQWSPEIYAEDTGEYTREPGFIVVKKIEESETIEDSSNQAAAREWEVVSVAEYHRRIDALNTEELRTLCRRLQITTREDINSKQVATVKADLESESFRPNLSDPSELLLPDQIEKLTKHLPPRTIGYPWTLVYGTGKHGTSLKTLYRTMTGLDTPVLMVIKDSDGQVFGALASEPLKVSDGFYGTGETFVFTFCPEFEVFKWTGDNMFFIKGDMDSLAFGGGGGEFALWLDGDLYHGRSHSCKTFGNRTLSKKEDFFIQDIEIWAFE
inactive: [1] 0.03 | [2] 0 | [3] -0.157 | [4] -0.008 | [5] 0.023 | [6] -0.029 | [7] 0.062 | [8] -0.009 | [9] -0.044 | [10] -0.001 | [11] -0.019

NFATC3 (UniProt Q12968)
inactive: [1] -0.15 | [2] -0.137 | [3] 0.034 | [4] 0.007 | [5] 0.107 | [6] 0.045 | [7] -0.101 | [8] 0.118 | [9] -0.267 | [10] -0.225 | [11] 0.153

NA, A0A0B4J2A0
inactive: [1] -0.025 | [2] 0.029 | [3] -0.061 | [4] 0.031 | [5] 0.029 | [6] 0.05 | [7] 0.029 | [8] 0.017 | [9] -0.059 | [10] -0.012 | [11] 0.021

NA, A0A096LPI6
inactive: [1] 0.03 | [2] 0.04 | [3] -0.012 | [4] 0.016 | [5] -0.006 | [6] -0.02 | [7] 0.022 | [8] 0.024 | [9] -0.043 | [10] -0.015 | [11] 0.027

NUDCD2 (UniProt Q8WVJ2)
UniProt Q8WVJ2, sequence (Q8WVJ2 whole entry, looked up): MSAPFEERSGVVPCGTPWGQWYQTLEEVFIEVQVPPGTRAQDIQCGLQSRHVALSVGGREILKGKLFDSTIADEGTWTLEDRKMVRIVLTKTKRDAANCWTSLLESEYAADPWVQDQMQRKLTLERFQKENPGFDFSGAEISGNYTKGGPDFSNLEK
inactive: [1] -0.108 | [2] -0.099 | [3] -0.056 | [4] -0.172 | [5] 0.028 | [6] 0.147 | [7] 0.007 | [8] 0.063 | [9] -0.183 | [10] -0.044 | [11] -0.005

MRPS33 (UniProt Q9Y291)
inactive: [1] 0.019 | [2] 0.02 | [3] -0.032 | [4] 0.046 | [5] 0 | [6] 0.035 | [7] 0.039 | [8] -0.066 | [9] 0.016 | [10] -0.052 | [11] 0.086

MTMR14 (UniProt Q8NCE2)
UniProt Q8NCE2, sequence (Q8NCE2 whole entry, looked up): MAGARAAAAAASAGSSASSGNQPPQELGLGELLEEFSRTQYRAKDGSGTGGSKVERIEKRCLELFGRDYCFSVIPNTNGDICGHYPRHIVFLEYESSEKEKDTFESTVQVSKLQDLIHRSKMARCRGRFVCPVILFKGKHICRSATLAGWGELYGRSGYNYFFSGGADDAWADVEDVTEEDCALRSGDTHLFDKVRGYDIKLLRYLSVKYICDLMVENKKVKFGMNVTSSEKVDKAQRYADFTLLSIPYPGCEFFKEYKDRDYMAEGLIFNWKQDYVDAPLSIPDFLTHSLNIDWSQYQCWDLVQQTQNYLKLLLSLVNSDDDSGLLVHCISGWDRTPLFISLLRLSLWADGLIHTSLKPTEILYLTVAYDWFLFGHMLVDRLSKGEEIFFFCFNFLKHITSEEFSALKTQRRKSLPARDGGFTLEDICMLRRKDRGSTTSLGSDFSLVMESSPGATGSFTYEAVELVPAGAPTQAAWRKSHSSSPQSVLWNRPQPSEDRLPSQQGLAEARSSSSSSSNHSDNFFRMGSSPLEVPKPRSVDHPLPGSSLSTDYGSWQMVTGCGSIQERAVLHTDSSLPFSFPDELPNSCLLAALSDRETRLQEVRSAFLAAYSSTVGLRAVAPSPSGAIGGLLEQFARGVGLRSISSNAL
inactive: [1] -0.02 | [2] -0.08 | [3] -0.087 | [4] -0.075 | [5] 0.024 | [6] 0.093 | [7] 0.08 | [8] 0.071 | [9] -0.081 | [10] 0.039 | [11] -0.061

NEDD4L (UniProt Q96PU5)
inactive: [1] -0.045 | [2] -0.062 | [3] -0.06 | [4] -0.074 | [5] 0.075 | [6] 0.062 | [7] -0.001 | [8] 0.114 | [9] -0.006 | [10] -0.034 | [11] 0.046

NMNAT1 (UniProt Q9HAN9)
inactive: [1] 0.171 | [2] 0.145 | [3] 0.197 | [4] 0.081 | [5] 0.002 | [6] -0.077 | [7] -0.033 | [8] 0.201 | [9] 0.259 | [10] -0.174 | [11] 0.084

MYH11 isoform 2 (UniProt P35749)
inactive: [1] 0.056 | [2] 0.018 | [3] -0.017 | [4] 0.046 | [5] 0.015 | [6] 0.121 | [7] 0.027 | [8] -0.003 | [9] -0.009 | [10] -0.034 | [11] -0.047

NDUFS4 (UniProt O43181)
inactive: [1] -0.015 | [2] 0.026 | [3] 0.005 | [4] 0.053 | [5] -0.095 | [6] -0.058 | [7] -0.069 | [8] 0.03 | [9] 0.007 | [10] -0.039 | [11] 0.069

MKRN2 (UniProt Q9H000)
inactive: [1] -0.007 | [2] 0 | [3] 0.094 | [4] -0.044 | [5] 0.104 | [6] 0.228 | [7] 0.042 | [8] 0.047 | [9] 0.052 | [10] -0.129 | [11] -0.038

NR2C2 isoform 2 (UniProt P49116)
UniProt P49116, sequence (P49116 whole entry, looked up): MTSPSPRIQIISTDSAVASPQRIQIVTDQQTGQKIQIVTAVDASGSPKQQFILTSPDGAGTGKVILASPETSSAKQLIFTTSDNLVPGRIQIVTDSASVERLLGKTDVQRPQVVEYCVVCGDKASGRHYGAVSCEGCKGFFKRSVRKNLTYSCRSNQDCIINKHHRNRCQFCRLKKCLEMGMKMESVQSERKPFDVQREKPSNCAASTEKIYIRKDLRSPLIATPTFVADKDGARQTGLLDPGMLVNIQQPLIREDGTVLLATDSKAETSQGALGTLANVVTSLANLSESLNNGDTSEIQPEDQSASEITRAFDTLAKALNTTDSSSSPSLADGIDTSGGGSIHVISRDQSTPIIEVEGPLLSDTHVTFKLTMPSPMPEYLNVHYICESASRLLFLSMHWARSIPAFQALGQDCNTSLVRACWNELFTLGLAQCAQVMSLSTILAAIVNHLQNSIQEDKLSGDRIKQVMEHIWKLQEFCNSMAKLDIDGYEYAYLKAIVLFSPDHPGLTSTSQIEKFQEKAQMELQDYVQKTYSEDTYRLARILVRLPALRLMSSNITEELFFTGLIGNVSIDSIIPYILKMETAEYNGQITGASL
inactive: [1] -0.056 | [2] -0.036 | [3] -0.211 | [4] -0.104 | [5] -0.02 | [6] -0.116 | [7] -0.022 | [8] 0.074 | [9] 0.03 | [10] -0.04 | [11] 0.019

Reference: the supplement of paper PMC10849652
